According to PubChem BioAssay (NCI):
This is part of a sample that, as a whole, favours compounds with a hit. Of some 79,000 tested, about 15% had one in any assay. Activity calls are given as the source filed them. Cut-off read from the data, not from the text of the source: active = growth inhibition above about 70%; inactive = the rest.

Columns and labels:
[1] = NCI Yeast Anticancer Drug Screen. Data for the rad52 strain (AID 147);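 note: 0% = growth of vehicle-treated control cultures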; conditions: S. cerevisiae rad52 mutant growth inhibition, stronger effect = higher value
How it was run: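 DNA repair-defective yeast; compound exposure; growth scored against vehicle controls.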

[2] = NCI Yeast Anticancer Drug Screen. Data for the wt1 strain (AID 149);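 note: 0% = growth of vehicle-treated wt1 cultures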; conditions: S. cerevisiae wt1 strain (SPY 50644) growth inhibition, stronger effect = higher value
How it was run: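 Each compound is tested on wt1 yeast and the loss of growth versus vehicle gives the inhibition value.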

[3] = NCI Yeast Anticancer Drug Screen. Data for the rad50EPP+ strain (AID 151);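 note: 0% = growth of vehicle-treated control cultures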; conditions: S. cerevisiae rad50 mutant strain, stronger effect = higher value
How it was run: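 rad50EPP+ yeast treated with test compounds. Readout: growth vs vehicle control.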

[4] = NCI Yeast Anticancer Drug Screen. Data for the mgt1 strain (AID 153); conditions: S. cerevisiae mgt1 mutant growth inhibition, stronger effect = higher value
How it was run: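 Growth inhibition relative to vehicle controls was scored for the mgt1 yeast strain after compound exposure.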

[5] = NCI Yeast Anticancer Drug Screen. Data for the rad50 strain (AID 155);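 note: 0% = growth of vehicle-only cultures of the same strain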; conditions: S. cerevisiae rad50 strain growth inhibition, stronger effect = higher value
How it was run: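 Vehicle-treated cultures provide the reference for the growth inhibition reported for compound-exposed, repair-deficient yeast.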

[6] = NCI Yeast Anticancer Drug Screen. Data for the mec2-1 strain (AID 157); conditions: S. cerevisiae mec2-1 strain, stronger effect = higher value
How it was run: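 Growth inhibition is read against vehicle-treated controls after compound exposure of the mec2-1 yeast strain, which is defective in DNA damage repair or cell cycle control.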

[7] = NCI Yeast Anticancer Drug Screen. Data for the rad14 strain (AID 159);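 note: 0% = growth of vehicle-treated control cultures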; conditions: S. cerevisiae rad14 strain growth inhibition, stronger effect = higher value
How it was run: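 Inhibition of growth is reported for a repair-deficient yeast mutant following compound treatment, calculated relative to cultures that received vehicle.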

[8] = NCI Yeast Anticancer Drug Screen. Data for the sgs1 mgt1 strain (AID 161);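 note: 0% = growth of cultures given vehicle only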; conditions: S. cerevisiae sgs1 mgt1 strain, stronger effect = higher value
How it was run: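 Yeast cells carrying a defined DNA-repair defect were exposed to test compounds. Growth inhibition was measured relative to vehicle-treated controls.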

[9] = NCI Yeast Anticancer Drug Screen. Data for the CLN2oe strain (AID 163);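 note: 0% = growth of vehicle-only control cultures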; conditions: S. cerevisiae CLN2oe strain, stronger effect = higher value
How it was run: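 Compound-treated yeast; growth vs vehicle ctrl = % inhibition. Genetically altered strain (cell-cycle control).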

[10] = NCI Yeast Anticancer Drug Screen. Data for the cln2 rad14 strain (AID 165);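 note: 0% = growth equal to vehicle treated cultures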; conditions: S. cerevisiae cln2 rad14 strain, stronger effect = higher value
How it was run: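 Growth inhibition, relative to vehicle-treated controls, is the read-out. The test organism is a yeast strain with defined genetic alterations, cln2 rad14.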

[11] = NCI Yeast Anticancer Drug Screen. Data for the bub3 strain (AID 167); conditions: S. cerevisiae bub3 mutant strain, stronger effect = higher value
How it was run: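 Mutant yeast screening strain plus compound; vehicle-treated cultures serve as the 0% inhibition reference.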

[12] = NCI Yeast Anticancer Drug Screen. Data for the wt2 strain (AID 169); conditions: S. cerevisiae wt2 strain growth inhibition, stronger effect = higher value
How it was run: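 Compound exposure of yeast; growth compared with vehicle controls; inhibition reported.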

[13] = NCI Yeast Anticancer Drug Screen. Data for the mlh1 strain (AID 171);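 note: 0% = growth of vehicle-treated control cultures of the same strain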; conditions: S. cerevisiae mlh1 strain growth inhibition, stronger effect = higher value
How it was run: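 Compounds are applied to a genetically altered yeast strain, and its growth is compared with that of vehicle-treated cultures to give percent inhibition.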

[14] = NCI Yeast Anticancer Drug Screen. Data for the sgs1 strain (AID 173);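 note: 0% = growth of vehicle-only control cultures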; conditions: S. cerevisiae sgs1 mutant, stronger effect = higher value
How it was run: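 Compounds applied to genetically altered yeast; growth compared with vehicle-treated cultures to give % inhibition.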

[15] = NCI Yeast Anticancer Drug Screen. Data for the mlh1 rad18 strain (AID 175); conditions: S. cerevisiae mlh1 rad18 strain growth inhibition, stronger effect = higher value
How it was run: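 Cells of a genetically altered yeast strain, deficient in DNA damage repair, were treated with compound. Their growth was then compared with that of vehicle-treated cultures to give inhibition.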

[16] = NCI Yeast Anticancer Drug Screen. Data for the rad18 strain (AID 177); conditions: S. cerevisiae rad18 mutant growth inhibition, stronger effect = higher value
How it was run: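 Compounds are applied to a repair-deficient yeast strain, and growth is compared with that of vehicle-treated cultures to give percent inhibition.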

[17] = at 5.0 µM (retest, dose inferred, filed as 0.5)
[18] = at 50.0 µM (retest, dose inferred, filed as 5.0)

Measured: growth inhibition

CC(/C=C/c1ccccc1)=N\NC(N)=S
active: [1]; at 100.0 µM 72% | [5]; at 33.0 µM 93% | [5]; at 100.0 µM 97% | [8]; [18] 87% | [8]; at 50.0 µM 86.1% | [10]; at 50.0 µM 83% | [11]; at 50.0 µM 83.5% | [15]; [18] 77% | [16]; at 100.0 µM 94%
inactive: [1]; at 1.2 µM 4% | [1]; at 3.7 µM 16% | [1]; at 11.0 µM 16% | [1]; at 33.0 µM 24% | [2]; at 1.2 µM -8% | [2]; at 3.7 µM -5% | [2]; at 11.0 µM 6% | [2]; at 33.0 µM 17% | [2]; at 100.0 µM 35% | [3]; at 1.2 µM -5% | [3]; at 3.7 µM 6% | [3]; at 11.0 µM 0% | [3]; at 33.0 µM -3% | [3]; at 100.0 µM 48% | [4]; at 1.2 µM 9% | [4]; at 3.7 µM 13% | [4]; at 11.0 µM 10% | [4]; at 33.0 µM 29% | [4]; at 100.0 µM 52% | [5]; at 1.2 µM 14% | [5]; at 3.7 µM 10% | [5]; [17] 24% | [5]; at 11.0 µM 7% | [5]; [18] 60% | [5]; at 50.0 µM 33.7% | [6]; at 1.2 µM -2% | [6]; at 3.7 µM 5% | [6]; [17] 15% | [6]; at 11.0 µM -6% | [6]; at 33.0 µM 4% | [6]; [18] 35% | [6]; at 50.0 µM 62.5% | [6]; at 100.0 µM 59% | [7]; at 1.2 µM -8% | [7]; at 3.7 µM 2% | [7]; at 11.0 µM -17% | [7]; at 33.0 µM -15% | [7]; at 100.0 µM 45% | [8]; [17] 58% | [9]; at 1.2 µM 7% | [9]; at 3.7 µM 20% | [9]; at 11.0 µM 16% | [9]; at 33.0 µM 25% | [9]; at 100.0 µM 46% | [10]; [17] -5% | [10]; [18] 15% | [11]; at 1.2 µM 9% | [11]; at 3.7 µM -8% | [11]; [17] 18% | [11]; at 11.0 µM -2% | [11]; at 33.0 µM -8% | [11]; [18] 44% | [11]; at 100.0 µM 13% | [12]; at 1.2 µM -46% | [12]; at 3.7 µM -38% | [12]; at 11.0 µM -43% | [12]; at 33.0 µM -9% | [12]; at 100.0 µM 65% | [13]; at 1.2 µM 5% | [13]; at 3.7 µM 19% | [13]; at 11.0 µM 20% | [13]; at 33.0 µM 37% | [13]; at 100.0 µM 58% | [14]; at 1.2 µM -3% | [14]; at 3.7 µM 9% | [14]; at 11.0 µM 13% | [14]; at 33.0 µM 30% | [14]; at 100.0 µM 68% | [15]; [17] 49% | [15]; at 50.0 µM 58.8% | [16]; at 1.2 µM 9% | [16]; at 3.7 µM 11% | [16]; at 11.0 µM 33% | [16]; at 33.0 µM 67%

CN(C)c1nc(=Nc2cccc(Cl)c2)ss1
inactive: [1]; at 1.2 µM 7% | [1]; at 3.7 µM 34% | [2]; at 1.2 µM 7% | [2]; at 3.7 µM 20% | [2]; at 11.0 µM 63% | [3]; at 1.2 µM 9% | [3]; at 3.7 µM 42% | [4]; at 1.2 µM 9% | [4]; at 3.7 µM 47% | [5]; at 1.2 µM 5% | [5]; at 3.7 µM 32% | [6]; at 1.2 µM 11% | [6]; at 3.7 µM 28% | [6]; [17] 56% | [7]; at 1.2 µM 6% | [7]; at 3.7 µM 30% | [9]; at 1.2 µM -5% | [9]; at 3.7 µM 11% | [10]; [17] 17% | [11]; at 1.2 µM 1% | [11]; at 3.7 µM 28% | [11]; [17] 69% | [12]; at 1.2 µM 9% | [12]; at 3.7 µM 32% | [13]; at 1.2 µM 11% | [13]; at 3.7 µM 50% | [14]; at 1.2 µM 15% | [14]; at 3.7 µM 52% | [16]; at 1.2 µM 12% | [16]; at 3.7 µM 48%
active: [1]; at 11.0 µM 89% | [1]; at 33.0 µM 99% | [1]; at 100.0 µM 99% | [2]; at 33.0 µM 99% | [2]; at 100.0 µM 99% | [3]; at 11.0 µM 92% | [3]; at 33.0 µM 99% | [3]; at 100.0 µM 99% | [4]; at 11.0 µM 98% | [4]; at 33.0 µM 99% | [4]; at 100.0 µM 99% | [5]; [17] 75% | [5]; at 11.0 µM 89% | [5]; at 33.0 µM 99% | [5]; [18] 99% | [5]; at 50.0 µM 99.5% | [5]; at 100.0 µM 99% | [6]; at 11.0 µM 96% | [6]; at 33.0 µM 100% | [6]; [18] 99% | [6]; at 50.0 µM 99.7% | [6]; at 100.0 µM 100% | [7]; at 11.0 µM 97% | [7]; at 33.0 µM 99% | [7]; at 100.0 µM 99% | [8]; [17] 90% | [8]; [18] 99% | [8]; at 50.0 µM 99.7% | [9]; at 11.0 µM 71% | [9]; at 33.0 µM 99% | [9]; at 100.0 µM 99% | [10]; [18] 99% | [10]; at 50.0 µM 99.4% | [11]; at 11.0 µM 98% | [11]; at 33.0 µM 99% | [11]; [18] 98% | [11]; at 50.0 µM 98.3% | [11]; at 100.0 µM 99% | [12]; at 11.0 µM 90% | [12]; at 33.0 µM 99% | [12]; at 100.0 µM 99% | [13]; at 11.0 µM 96% | [13]; at 33.0 µM 99% | [13]; at 100.0 µM 99% | [14]; at 11.0 µM 95% | [14]; at 33.0 µM 99% | [14]; at 100.0 µM 99% | [15]; [17] 89% | [15]; [18] 99% | [15]; at 50.0 µM 99.5% | [16]; at 11.0 µM 97% | [16]; at 33.0 µM 99% | [16]; at 100.0 µM 99%

CN(C)CCNC(=O)c1cccc2cc([N+](=O)[O-])ccc12
active: [1]; at 33.0 µM 92% | [1]; at 100.0 µM 96% | [2]; at 33.0 µM 80% | [2]; at 100.0 µM 93% | [3]; at 33.0 µM 91% | [3]; at 100.0 µM 95% | [4]; at 33.0 µM 78% | [4]; at 100.0 µM 92% | [5]; at 11.0 µM 77% | [5]; at 33.0 µM 93% | [5]; [18] 92% | [5]; at 50.0 µM 86.5% | [5]; at 100.0 µM 97%
inactive: [1]; at 1.2 µM 14% | [1]; at 3.7 µM 20% | [1]; at 11.0 µM 61% | [2]; at 1.2 µM 13% | [2]; at 3.7 µM 8% | [2]; at 11.0 µM 41% | [3]; at 1.2 µM 5% | [3]; at 3.7 µM 21% | [3]; at 11.0 µM 64% | [4]; at 1.2 µM -1% | [4]; at 3.7 µM 4% | [4]; at 11.0 µM 33% | [5]; at 1.2 µM 35% | [5]; at 3.7 µM 42% | [5]; [17] 38% | [6]; at 1.2 µM -6% | [6]; at 3.7 µM 8%
